This is an account of results in PubChem BioAssay (NCI).

Experiment [1] can be described thus: NCI Yeast Anticancer Drug Screen. Data for the rad50 strain (AID 155).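 Further: 0% = growth of vehicle-only cultures of the same strain.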 The settings on record: S. cerevisiae rad50 strain growth inhibition; at 50.0 µM; active compounds read high. Summed up: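 Compounds were tested on a yeast strain with an engineered DNA damage repair alteration; the reported value is growth inhibition normalised to vehicle treatment.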
Experiment [2] in a line: NCI Yeast Anticancer Drug Screen. Data for the mec2-1 strain (AID 157). The note with it: S. cerevisiae mec2-1 strain, at 50.0 µM, active compounds read high. An outline of the steps:
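Cells of the genetically defined mec2-1 yeast strain are incubated with test compound. Inhibition of growth is calculated against vehicle-treated controls.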

Experiment [3] can be described thus: NCI Yeast Anticancer Drug Screen. Data for the sgs1 mgt1 strain (AID 161).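 Further: 0% = growth of cultures given vehicle only.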 The settings on record: S. cerevisiae sgs1 mgt1 strain, at 50.0 µM, active compounds read high. An outline of the steps: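 Inhibition of yeast growth, normalised to vehicle-treated controls, is reported for a strain bearing genetic alterations in DNA damage repair.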
Experiment [4] in a line: NCI Yeast Anticancer Drug Screen. Data for the cln2 rad14 strain (AID 165).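 Further: 0% = growth equal to vehicle treated cultures.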 The settings on record: S. cerevisiae cln2 rad14 strain, at 50.0 µM, active compounds read high. An outline of the steps:
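The screen exposed genetically defined yeast (cln2 rad14) to test compounds and scored growth inhibition relative to vehicle-treated controls.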

The nature of experiment [5]: NCI Yeast Anticancer Drug Screen. Data for the bub3 strain (AID 167). The settings on record: S. cerevisiae bub3 mutant strain, at 50.0 µM, active compounds read high. Summed up:
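Growth of a checkpoint-deficient yeast mutant is measured after compound exposure. Values represent inhibition relative to vehicle.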

The nature of experiment [6]: NCI Yeast Anticancer Drug Screen. Data for the mlh1 rad18 strain (AID 175). The settings on record: S. cerevisiae mlh1 rad18 strain growth inhibition; at 50.0 µM; active compounds read high. An outline of the steps:
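Compound-treated yeast growth, normalised to vehicle controls. Strain bears defined DNA repair mutations.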

This is part of a sample that, as a whole, favours compounds with a hit. Of some 79,000 tested, about 15% had one in any assay. Values without a mark were called inactive. Active and inactive are the calls of the source. No stated cut-off is given here; in the data, active means growth inhibition above about 70%; inactive means the rest.

Take `CC(Oc1ccccc1)C(O)(c1ccc(N(C)C)cc1)c1ccc(N(C)C)cc1` (stereo not given): the growth inhibition is 3.3% in experiment [1]; -5.9% in experiment [2]; 9.3% in experiment [3]; 8.15% in experiment [4]; 1.4% in experiment [5]; 11.9% in experiment [6].

As to `COc1ccc(C2=C(N)c3cc(OC)ccc3C2=O)cc1`, the growth inhibition in experiment [1] is 41.1%; in experiment [2], 12.3%; in experiment [3], 33%; in experiment [4] it was -0.3%; in experiment [5], 32.1%; in experiment [6], -24.8%.

For `O=C(O)c1ccccc1C(=O)c1ccc(F)c2ccccc12`, the growth inhibition was 11% in experiment [1]; 26.9% in experiment [2]; 18.6% in experiment [3]; 21.1% in experiment [4]; 3.75% in experiment [5]; 10.7% in experiment [6].

On to `CC1C(=O)C23CC1CCC2C12COC(O)C1C(C)(C)C(O)CC2OC3=O` (stereo not given), for which the growth inhibition in experiment [1] is -10.4%; in experiment [2], -5.95%; in experiment [3], -12.7%; in experiment [4] it was 17.1%; in experiment [5] it was -43.6%; in experiment [6], -16.4%.

For the compound `O=C1NC(=O)N2CCCOC2C1c1ccccc1` (stereo not given), the growth inhibition was 0.2% in experiment [1]; -5.5% in experiment [2]; 0.4% in experiment [3]; -10.2% in experiment [4]; -2.7% in experiment [5]; 22.3% in experiment [6].

As to `O=C(O)Cc1ccccc1C(=O)O`, the growth inhibition in experiment [1] was 12.9%; in experiment [2] it was 2.3%; in experiment [3], 7.7%; in experiment [4], 13.8%; in experiment [5], -19%; in experiment [6], -5%.

For `N#CC(C#N)=C(O)/C(=C/c1ccccc1[N+](=O)[O-])NC(=O)c1ccccc1`, the growth inhibition in experiment [1] is 2.75%; in experiment [2], -5.6%; in experiment [3] it was -3.65%; in experiment [4], 23.9%; in experiment [5], 1.75%; in experiment [6], 40.4%.

As to `CN1C(=O)n2c(nc3ccccc32)C(N2CCOCC2)(N2CCOCC2)C1=O`, the growth inhibition in experiment [1] is 44%; in experiment [2] it was 56.4%; in experiment [3], 62.9%; in experiment [4], 29.9%; in experiment [5], 31.4%; in experiment [6], 45.8%.

With `O=C(Nc1cccc(Cl)c1)OCc1ccccn1`, the growth inhibition was 37.6% in experiment [1]; 8.15% in experiment [2]; 6.9% in experiment [3]; -21.5% in experiment [4]; -0.95% in experiment [5]; 22.1% in experiment [6].

As to `CN(C)c1ccc(/C=C/C=C(/C#N)c2ccccc2)cc1`, the growth inhibition in experiment [1] is 14.8%; in experiment [2], 8.5%; in experiment [3], 2.9%; in experiment [4], 32.2%; in experiment [5], 24.3%; in experiment [6], 2.65%.

Consider `CN1C(=O)CC2(C)c3cc(O)cc(Br)c3N(C)C12` (stereo not given), for which the growth inhibition in experiment [1] was 6.6%; in experiment [2], -10.5%; in experiment [3] it was 8.45%; in experiment [4], 10.5%; in experiment [5], -6.25%; in experiment [6], 17.7%.

On to `CC(C)S(=O)(=O)c1s[nH]c(=O)c1-c1ccccc1`, for which the growth inhibition is -14.9% in experiment [1]; -0.1% in experiment [2]; 12.2% in experiment [3]; 5.75% in experiment [4]; -4.15% in experiment [5]; -1.2% in experiment [6].

For the compound `COc1cc(C(C)O)c[n+](CCC2CNc3ccccc32)c1` (stereo not given), the growth inhibition in experiment [1] was -4.65%; in experiment [2], -2.2%; in experiment [3], 5.8%; in experiment [4], 18.6%; in experiment [5] it was 6.45%; in experiment [6], -21.1%.

As for `CC(O)C(=O)OCCOCCOC(=O)C(C)O` (stereo not given), the growth inhibition in experiment [1] is 21.4%; in experiment [2], 4.1%; in experiment [3], 10.8%; in experiment [4] it was -11.8%; in experiment [5], 11.8%; in experiment [6], 7.4%.

Consider `Cc1cc(C)c(C2=[N+]([O-])ON3CCc4ccccc4C23)c(C)c1` (stereo not given), for which the growth inhibition in experiment [1] is 1.5%; in experiment [2] it was -7.7%; in experiment [3] it was -3.05%; in experiment [4], 4.5%; in experiment [5], -5.3%; in experiment [6], -3.2%.

With `C=CCOc1ccc(Cl)cc1Br`, the growth inhibition in experiment [1] was -1.8%; in experiment [2], -4.6%; in experiment [3] it was -2.65%; in experiment [4] it was -46.6%; in experiment [5] it was -3.35%; in experiment [6], -7.8%.

For `CCC1(c2ccccc2)SC(N)=NC1=O` (stereo not given), the growth inhibition is 2.15% in experiment [1]; 2.75% in experiment [2]; -12.8% in experiment [3]; -8.45% in experiment [4]; 1.05% in experiment [5]; -0.6% in experiment [6].

On to `Cc1cc2c(=O)c(C(=O)O)c[nH]c2cc1-n1cccc1`, for which the growth inhibition is 41.8% in experiment [1]; 23.6% in experiment [2]; 45% in experiment [3]; 15.7% in experiment [4]; 36.3% in experiment [5]; 33.2% in experiment [6].

`COc1ccc(CC2=NCCc3cc(OCc4ccccc4)c(OC)cc32)cc1OCc1ccccc1`: the growth inhibition in experiment [1] is 66.8%; in experiment [2], 55%; in experiment [3], 52.5%; in experiment [4], 30.6%; in experiment [5] it was 78.5% (active); in experiment [6] it was 93.8% (active).

Regarding `CC(C)(C)C1CCC2c3c([nH]c4ncccc34)C3C(=O)N(c4ccccc4)C(=O)C3C2C1` (stereo not given), the growth inhibition in experiment [1] was 20.4%; in experiment [2] it was -6.15%; in experiment [3], 1.7%; in experiment [4] it was -67.2%; in experiment [5], -32.6%; in experiment [6] it was -7.85%.
